# Data: PubChem BioAssay (NCI)
# About 79,000 compounds went through this panel and 15% of them were active in at least one assay; those are over-represented in the sample as a whole. A number with no mark means an inactive call. Activity calls are given as the source filed them. No stated cut-off is given here; in the data, active means growth inhibition above about 70%; inactive means the rest.
# How the values were obtained:
# [1] = NCI Yeast Anticancer Drug Screen. Data for the rad50 strain (AID 155);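 further: 0% = growth of vehicle-only cultures of the same strain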; details: S. cerevisiae rad50 strain growth inhibition, stronger effect = higher value
# In short: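 Relative growth inhibition (compound vs vehicle) was measured in yeast with a defined repair-gene alteration.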
# [2] = NCI Yeast Anticancer Drug Screen. Data for the mec2-1 strain (AID 157); details: S. cerevisiae mec2-1 strain, stronger effect = higher value
# In short: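 Using mec2-1 yeast: add compound, measure growth, express inhibition versus vehicle-treated cultures.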
# [3] = NCI Yeast Anticancer Drug Screen. Data for the sgs1 mgt1 strain (AID 161);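 further: 0% = growth of cultures given vehicle only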; details: S. cerevisiae sgs1 mgt1 strain, stronger effect = higher value
# In short: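 This yeast growth screen uses a strain with defined DNA-repair lesions; compound-treated growth is compared with vehicle-treated growth.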
# [4] = NCI Yeast Anticancer Drug Screen. Data for the cln2 rad14 strain (AID 165);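 further: 0% = growth equal to vehicle treated cultures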; details: S. cerevisiae cln2 rad14 strain, stronger effect = higher value
# In short: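 Yeast strain cln2 rad14, bearing defects in cell cycle control and DNA repair, serves as the test system; values reflect growth inhibition compared with vehicle.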
# [5] = NCI Yeast Anticancer Drug Screen. Data for the bub3 strain (AID 167); details: S. cerevisiae bub3 mutant strain, stronger effect = higher value
# In short: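 Screening used yeast with an engineered genetic alteration affecting cell cycle control. Compound-exposed cultures were compared with vehicle cultures, and reduced growth was taken as inhibition.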
# [6] = NCI Yeast Anticancer Drug Screen. Data for the mlh1 rad18 strain (AID 175); details: S. cerevisiae mlh1 rad18 strain growth inhibition, stronger effect = higher value
# In short: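 Steps: expose repair-defective yeast to compound; measure growth; express inhibition against vehicle-treated controls.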
# [7] = at 5.0 µM (retest, dose inferred, filed as 0.5)
# [8] = at 50.0 µM (retest, dose inferred, filed as 5.0)
Compound,"growth inhibition [1, 7]","growth inhibition [1, 8]",growth inhibition ([1]; at 50.0 µM),"growth inhibition [2, 7]","growth inhibition [2, 8]",growth inhibition ([2]; at 50.0 µM),"growth inhibition [3, 7]","growth inhibition [3, 8]",growth inhibition ([3]; at 50.0 µM),"growth inhibition [4, 7]","growth inhibition [4, 8]",growth inhibition ([4]; at 50.0 µM),"growth inhibition [5, 7]","growth inhibition [5, 8]",growth inhibition ([5]; at 50.0 µM),"growth inhibition [6, 7]","growth inhibition [6, 8]",growth inhibition ([6]; at 50.0 µM)
CC1CCN(C(=S)NNC(C)c2cc3ccccc3cn2)CC1 (configuration not stated),45%,97% (active),82.5% (active),60%,98% (active),75.7% (active),80% (active),97% (active),88.6% (active),82% (active),97% (active),84.9% (active),71% (active),97% (active),85.8% (active),50%,96% (active),86.8% (active)
CCc1c(O)sc2c(c1=O)C(=NCC(C)C)CC(C)(C)N2,-5%,5%,40.3%,15%,34%,24.1%,9%,-4%,34.1%,-14%,-7%,27.4%,2%,4%,10.8%,-12%,-6%,53.9%
CC(=O)OC1C2C3C(C=CC2[C@H]1OC(C)=O)C1C3C=CC2C1C(OC(C)=O)[C@@H]2OC(C)=O (some centres not stated),3%,14%,18.4%,-1%,21%,11.8%,-173%,11%,5.2%,-2%,13%,14.3%,-2%,4%,-1.9%,12%,30%,12.9%
O=C1CC(c2ccccc2)C(c2ccccc2)CO1 (configuration not stated),85% (active),99% (active),84.9% (active),35%,99% (active),92.7% (active),52%,98% (active),91.5% (active),13%,98% (active),93.8% (active),56%,97% (active),94% (active),74% (active),99% (active),93.7% (active)
CC(=O)N(C)NC(=O)c1ccccc1,1%,-6%,10.4%,-1%,2%,-12.8%,1%,-4%,-10.2%,-8%,5%,27.3%,-2%,-1%,12.9%,0%,-5%,-4.7%
CCc1ccc(N(C(C)=O)C2=C(Cl)C(=O)c3ccccc3C2=O)cc1,99% (active),99% (active),98.4% (active),100% (active),99% (active),91% (active),100% (active),100% (active),99.2% (active),99% (active),99% (active),77% (active),99% (active),100% (active),67.9%,100% (active),99% (active),98.7% (active)
C/C(O)=c1\cc(C#N)c(=C(C#N)C#N)nc1C,-4%,-3%,8.05%,-2%,1%,-0.15%,2%,5%,1.15%,-1%,-8%,-3%,3%,11%,10.6%,0%,3%,46.4%
C#CC(CC)(CC)N=Cc1cc(Cl)cc(Cl)c1O,65%,94% (active),89.2% (active),42%,97% (active),91.8% (active),58%,99% (active),92% (active),41%,72% (active),88.7% (active),51%,66%,90.7% (active),69%,98% (active),90.5% (active)
CN(C)C(=S)Oc1ccc(C(C)(C)C)cc1,-156%,-68%,50.9%,-53%,-59%,-14.4%,-65%,-47%,40.5%,-72%,-68%,-34.7%,-65%,-27%,60.4%,-129%,-123%,29.1%
COC1=CC(=O)c2c(ccc3ncnc(N)c23)C1=O,20%,73% (active),22%,15%,15%,3.35%,14%,28%,-6%,18%,32%,24.9%,19%,-11%,17.5%,13%,59%,-4.3%
CCCC#CCCOC(=O)c1cc([N+](=O)[O-])cc([N+](=O)[O-])c1,3%,97% (active),99.2% (active),5%,99% (active),98.5% (active),12%,99% (active),99.5% (active),-7%,76% (active),98.9% (active),-11%,96% (active),99.4% (active),5%,98% (active),98.5% (active)
CCOC(=O)c1nc(SC)sc1NC(=O)c1ccccc1Cl,1%,1%,19.4%,-5%,-5%,-15.6%,4%,4%,77.8% (active),-13%,-13%,27.8%,-14%,-14%,30.4%,-5%,-5%,-8.2%
CC(C)CC(N)C(=O)NNc1ccccc1 (configuration not stated),29%,94% (active),96.8% (active),23%,96% (active),84.2% (active),30%,97% (active),88.6% (active),19%,83% (active),94.2% (active),37%,96% (active),97.5% (active),72% (active),99% (active),98% (active)
CC(CN(C)C)C(/C=C/c1ccc(F)cc1)=N\Nc1ccccc1 (configuration not stated),-8%,51%,30.1%,-11%,1%,12.6%,-15%,13%,42.6%,5%,46%,3.65%,-1%,39%,15.9%,0%,29%,75.7% (active)
CCCc1cc(=O)oc2c3c(c4c(c12)OC(C)(C)CC4)O[C@H](C)[C@H](C)C3=O,-7%,99% (active),88.5% (active),-18%,99% (active),91.6% (active),-12%,99% (active),88.2% (active),-6%,98% (active),90.3% (active),-18%,99% (active),91.1% (active),-5%,99% (active),84.7% (active)
CCC1([N+](=O)[O-])COC(c2ccc3c(c2)OCO3)OC1 (configuration not stated),-9%,-11%,-1.7%,-14%,-1%,-3.15%,-1%,-47%,11.7%,10%,21%,-1.9%,14%,-23%,3.35%,-18%,-6%,4.45%
CCOC(=O)C1(C#N)C(c2ccccc2)CC(O)(c2ccc([N+](=O)[O-])cc2)C(C(=O)c2ccc([N+](=O)[O-])cc2)C1c1ccccc1 (configuration not stated),-10%,-25%,15.6%,5%,-12%,14.3%,-8%,0%,-6.4%,-18%,-17%,31.4%,-13%,2%,6%,1%,-3%,21.2%
COC(=O)CCCC(=O)NC1=C(Nc2ccccc2)C(=O)c2ccccc2C1=O,27%,72% (active),45.5%,15%,41%,14.5%,22%,50%,52.2%,15%,24%,38.6%,33%,67%,61%,23%,60%,16.3%
CN(C)C(=O)c1cc(Br)cc(-c2ccccc2)c1O,4%,77% (active),55.1%,0%,84% (active),73% (active),3%,86% (active),75.8% (active),2%,63%,38.6%,1%,88% (active),87.5% (active),-4%,92% (active),51.8%
